In PubChem BioAssay AID1159580 (chemical genetic matrix, 2015):
“And” between values parts separate entries of the source, which are not always exact repeats. Identical values can stand only once. About 2,000 (36%) of roughly 5,500 compounds were called active. Another 18% or so got no clear call; they are omitted. Rule as the data show it: active = normalized growth mostly below about 0.91 (no sharp cut-off); inconclusive = no clear call, values can overlap the other calls; inactive = mostly above about 0.92. Some of the results follow.

Experiment: chemical genetic growth profiling, strain panel (AID 1159580);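 also: tested at 20 µM; growth read once vehicle control cultures reached saturation at 30 °C; 1 = growth at the plate median or of vehicle wells; lower values mean less growth of the strain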
Conditions: S. cerevisiae deletion strains, growth OD

Measured: normalized growth

CC(C)Cn1c(=O)n(C)c(=O)c2[nH]cnc21
inactive: locus YAL013W, strain DEP1, stronger effect = lower value 0.999 | locus YAL021C, strain ccr4, stronger effect = lower value 1.03 and 0.994 | locus YAL026C, strain drs2, stronger effect = lower value 1 and 1.03 | locus YAL030W, strain snc1, stronger effect = lower value 0.99 and 1 | locus YAL040C, strain CLN3, stronger effect = lower value 0.982 | locus YBL061C, strain skt5, stronger effect = lower value 0.992 and 1.02 | locus YBR009C, strain hhf1, stronger effect = lower value 1.01 and 0.995 | locus YBR021W, strain FUR4, stronger effect = lower value 0.966 | locus YBR023C, strain chs3, stronger effect = lower value 1 and 1.01 | locus YBR171W, strain sec66, stronger effect = lower value 0.998 and 1.03 | locus YBR229C, strain ROT2, stronger effect = lower value 0.982 | locus YBR231C, strain swc5, stronger effect = lower value 0.989 and 1.01 | locus YBR279W, strain paf1, stronger effect = lower value 0.996 and 1 | locus YCL011C, strain gbp2, stronger effect = lower value 1.01 and 1 | locus YCL016C, strain dcc1, stronger effect = lower value 0.984 and 0.981 | locus YCL029C, strain bik1, stronger effect = lower value 0.984 | locus YCL061C, strain MRC1 (second series), stronger effect = lower value 0.984 | locus YCL061C, strain MRC1, stronger effect = lower value 1 | locus YCL069W, strain vba3, stronger effect = lower value 1 | locus YCR088W, strain abp1, stronger effect = lower value 1 and 1.01 | locus YDL005C, strain med2, stronger effect = lower value 1 and 1.01 | locus YDL035C, strain GPR1, stronger effect = lower value 1.01 | locus YDL040C, strain nat1, stronger effect = lower value 0.988 and 1.01 | locus YDL074C, strain BRE1, stronger effect = lower value 1.03 | locus YDL101C, strain DUN1, stronger effect = lower value 0.984 | locus YDL134C, strain PPH21, stronger effect = lower value 0.991 | locus YDL185W, strain tfp1, stronger effect = lower value 0.988 | locus YDL192W, strain arf1, stronger effect = lower value 0.996 | locus YDR001C, strain nth1, stronger effect = lower value 1 and 1.01 | locus YDR069C, strain doa4, stronger effect = lower value 0.987 and 1.02 | locus YDR101C, strain arx1, stronger effect = lower value 0.989 | locus YDR137W, strain rgp1, stronger effect = lower value 0.976 and 0.984 | locus YDR150W, strain NUM1, stronger effect = lower value 0.998 and 0.994 | locus YDR159W, strain sac3, stronger effect = lower value 0.965 and 1.04 | locus YDR162C, strain NBP2, stronger effect = lower value 1.03 | locus YDR195W, strain ref2 0.969 and 0.994 | locus YDR297W, strain sur2, stronger effect = lower value 0.987 and 1 | locus YDR318W, strain mcm21, stronger effect = lower value 0.974 | locus YDR334W, strain swr1, stronger effect = lower value 1.04 and 1.03 | locus YDR335W, strain msn5, stronger effect = lower value 1.01 | locus YDR363W, strain ESC2, stronger effect = lower value 0.991 | locus YDR388W, stronger effect = lower value 0.985 | locus YDR392W, strain spt3, stronger effect = lower value 1 and 0.935 | locus YDR502C, strain sam2, stronger effect = lower value 0.997 | locus YEL003W, strain gim4, stronger effect = lower value 1.02 | locus YEL037C, strain rad23, stronger effect = lower value 1.02 and 1.01 | locus YEL061C, strain CIN8 (second series), stronger effect = lower value 1.03 and 1 | locus YEL061C, strain CIN8, stronger effect = lower value 0.995 | locus YER002W, strain NOP16, stronger effect = lower value 0.994 | locus YER015W, strain faa2, stronger effect = lower value 1.01 and 1 | locus YER016W, strain bim1, stronger effect = lower value 0.987 and 1.01 | locus YER110C, stronger effect = lower value 0.977 | locus YER111C, strain swi4, stronger effect = lower value 0.977 and 1.02 | locus YER155C, strain BEM2 (second series), stronger effect = lower value 1.01 | locus YER155C, strain BEM2, stronger effect = lower value 0.984 | locus YER167W, strain BCK2, stronger effect = lower value 0.964 | locus YFR010W, strain ubp6, stronger effect = lower value 1.01 and 1.03 | locus YGL078C, strain dbp3, stronger effect = lower value 0.992 | locus YGL086W, strain mad1, stronger effect = lower value 0.951 | locus YGL167C, strain pmr1, stronger effect = lower value 0.995 and 1.01 | locus YGL173C, strain kem1, stronger effect = lower value 1 and 1.02 | locus YGL227W, strain vid30, stronger effect = lower value 0.973 and 1.01 | locus YGL240W, strain doc1, stronger effect = lower value 1.02 and 1.03 | locus YGL248W, strain PDE1, stronger effect = lower value 0.984 | locus YGL253W, strain hxk2, stronger effect = lower value 1.01 and 1.04 | locus YGR078C, strain PAC10, stronger effect = lower value 1.03 | locus YGR135W, strain pre9, stronger effect = lower value 0.998 | locus YGR229C, strain SMI1, stronger effect = lower value 1 | locus YGR252W, strain gcn5, stronger effect = lower value 0.955 | locus YHR013C, strain ard1, stronger effect = lower value 0.972 and 0.993 | locus YHR027C, strain rpn1, stronger effect = lower value 0.994 and 1.01 | locus YHR030C, strain SLT2, stronger effect = lower value 0.99 and 0.987 and 0.97 | locus YHR079C, strain IRE1 (second series), stronger effect = lower value 0.996 | locus YHR079C, strain IRE1, stronger effect = lower value 0.99 and 0.969 | locus YHR094C, strain hxt1, stronger effect = lower value 0.985 | locus YHR129C, strain ARP1, stronger effect = lower value 0.99 | locus YHR142W, strain chs7, stronger effect = lower value 0.983 and 1 | locus YHR200W, strain rpn10, stronger effect = lower value 0.982 | locus YIL066C, strain RNR3, stronger effect = lower value 0.965 | locus YIL073C, strain SPO22, stronger effect = lower value 0.944 | locus YIL125W, strain kgd1, stronger effect = lower value 0.996 | locus YIR030C, strain dcg1, stronger effect = lower value 0.987 | locus YJL092W, strain hpr5, stronger effect = lower value 1.01 and 1 | locus YJL095W, strain BCK1 (second series), stronger effect = lower value 0.991 and 1.01 | locus YJL095W, strain BCK1, stronger effect = lower value 0.992 and 1.01 and 0.971 | locus YJL115W, strain asf1, stronger effect = lower value 1.01 | locus YJL129C, strain trk1, stronger effect = lower value 0.974 and 1 | locus YJL134W, strain LCB3, stronger effect = lower value 0.984 | locus YJL154C, strain vps35, stronger effect = lower value 1.01 | locus YJL164C, strain tpk1, stronger effect = lower value 1 and 0.973 | locus YJL166W, strain qcr8, stronger effect = lower value 1.02 and 1.01 | locus YJL168C, strain set2, stronger effect = lower value 0.995 | locus YJL187C, strain SWE1 (second series), stronger effect = lower value 0.998 | locus YJL187C, strain SWE1, stronger effect = lower value 1 and 0.99 | locus YJR043C, strain POL32, stronger effect = lower value 0.983 | locus YJR066W, strain TOR1, stronger effect = lower value 0.923 and 0.916
